AMA1-RON2 inh = qHTS for Inhibitors of AMA1-RON; Towards Development of Antimalarial Drug Lead: Primary Screen; Potency, µM (series often up to 58.2 µM), most hits filed as inhibitors; Plasmodium falciparum AMA1 (3D7) - RON2 peptide interaction; actives 0.2% (n = 360,000); AlphaScreen AMA1-biotinylated RON2 peptide binding; note: nearly all actives have a fitted effect of over 45% in size
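AMA1 (3D7) with his tag at 25 nM final met compounds first, then biotinylated RON2 peptide at 25 nM; detection used donor plus acceptor beads, 10 µg/mL apiece, read by AlphaScreen after 30 min at room temperature.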
NS1 inh = qHTS Assay for Inhibitors of Influenza NS1 Protein Function | AID 2326, 2010 | Potency, µM (series often up to 46.1 µM) | actives 0.4% (n = 270,000); calls by dose curve; note: actives are rising curves; nearly all actives have a fitted effect of over 50% in size
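Compounds were scored for reversing the slow growth caused by influenza A NS1 in S. cerevisiae, measured by optical density at 600 nm. Assay medium contained 2% galactose at pH 6.0; NS1-free yeast of the same strain were the positive control.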
RE007 growth inh = qHTS Assay for Inhibitors of the HIV-1 protein Vpr; S. pombe RE007 Vpr strain, BacTiter-Glo ATP luminescence, 24 h; Potency, µM (titrated, usually from 92.2 µM), usual class: inhibitors; actives 0.21% (n = 360,000); AID 651644, 2012; active = well fitted falling curve with a large enough effect; inconclusive = small, poorly fitted or top-dose-only effect; inactive = no such curve, though single readings can be large or run the other way; note: nearly all actives have a fitted effect of over 50% in size
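Fission yeast RE007 carrying one integrated HIV-1 vpr copy, seeded at OD 0.01 in PMG+AL medium with 23 nL pinned compound. Grown 24 h at 30 degrees; viability read by BacTiter-Glo luminescence after 5 min.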
TbPYK inhibitor = qHTS of Trypanosoma Brucei Inhibitors | pyruvate kinase (Trypanosoma brucei), Q57TT1 | TbPYK enzyme, Kinase-Glo Plus ATP luminescence, 45 min | Potency, µM (titrated, usually from 76.8 µM), usual class: inhibitors | actives 0.12% (n = 410,000) | AID 624173, 2012; note: nearly all actives have a fitted effect of over 50% in size
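Quantitative HTS: titrated library compounds versus trypanosomal pyruvate kinase in TEA buffer (pH 7.2) containing KCl, MgCl2, BSA and Tween-20. Reactions were initiated with ADP, 130 uM final. Kinase-Glo Plus luminescence was read after 45 min at RT.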
LmPK inhibitor = qHTS Assay for Inhibitors of Leishmania Mexicana Pyruvate Kinase (LmPK) | Q27686 | actives 0.37% (n = 290,000) | Potency, µM (series often up to 57.5 µM), hits mostly inhibitors | purified LmPK, Kinase-Glo ATP luminescence, 1 h
Target sequence (Q27686 whole entry, looked up): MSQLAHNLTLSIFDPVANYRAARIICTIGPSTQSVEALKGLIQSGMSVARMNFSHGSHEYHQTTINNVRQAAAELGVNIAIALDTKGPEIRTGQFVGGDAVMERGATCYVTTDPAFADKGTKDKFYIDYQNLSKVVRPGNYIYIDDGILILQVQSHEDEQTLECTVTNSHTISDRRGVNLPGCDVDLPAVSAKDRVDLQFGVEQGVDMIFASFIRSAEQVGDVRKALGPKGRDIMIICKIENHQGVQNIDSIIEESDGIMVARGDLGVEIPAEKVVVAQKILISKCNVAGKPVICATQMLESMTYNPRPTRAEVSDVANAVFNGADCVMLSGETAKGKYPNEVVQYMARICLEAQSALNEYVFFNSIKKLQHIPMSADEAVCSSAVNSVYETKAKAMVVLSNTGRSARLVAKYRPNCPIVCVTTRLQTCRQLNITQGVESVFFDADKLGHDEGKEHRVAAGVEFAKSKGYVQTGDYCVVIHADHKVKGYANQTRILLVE
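Kinase-Glo luminescence read after 1 h RT reaction of 0.1 nM LmPK with 0.5 mM PEP and 0.1 mM ADP. Activity scaled between uninhibited and enzyme-free controls.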
Hits are given with their value; [ ] = another dose, or the depositor's remark. This is a sample that favours compounds with a hit; in the whole collection about 0.92% have one here. Unless noted, calls come from the whole dose curve; as a rule, active = well fitted curve in the direction sought with a large enough effect; inconclusive = small, poorly fitted or top-dose-only effect, or another doubt; inactive = no such curve, though single readings can be large; an effect the other way counts as inactive or inconclusive.

What do the screens show for `Cc1[nH]n(-c2ccccc2)c(=O)c1C(C[N+](=O)[O-])c1ccc(Br)cc1` (stereo unspecified)?
AMA1-RON2 inh: inactive; NS1 inh: inactive; RE007 growth inh: 10µM; TbPYK inhibitor: inactive; LmPK inhibitor: inactive

How did C=CCN1c2ccccc2[C@]23C[C@@H](C(=O)OC)N(S(=O)(=O)c4cccs4)C2=NC(C(=O)OC)=C(C(=O)OC)[C@H]13 do in these assays?
LmPK inhibitor: inactive[11.5 µM]

What do the screens show for `CC1=NN(c2ccccc2)C(=O)/C1=C/C=C/c1ccccc1`?
AMA1-RON2 inh: 3.16µM; NS1 inh: inactive; RE007 growth inh: inactive; TbPYK inhibitor: inactive; LmPK inhibitor: inactive

How did CCc1cc(=O)oc2cc(C)c(CN3CCCC(C)C3)c(O)c12 (stereo unspecified) do in these assays?
AMA1-RON2 inh: 19µM; NS1 inh: inactive; RE007 growth inh: inactive; TbPYK inhibitor: inactive; LmPK inhibitor: inactive

What do the screens show for `O=C1C(=Cc2ccccc2Cl)CCc2ccccc21`?
AMA1-RON2 inh: inactive; RE007 growth inh: inactive[18.4 µM]; TbPYK inhibitor: 31.6µM

How did COc1cc(O)c(CC=C(C)C)c(O)c1C(=O)CCc1ccc(O)cc1 do in these assays?
AMA1-RON2 inh: inactive; NS1 inh: inactive; RE007 growth inh: inactive; TbPYK inhibitor: inactive; LmPK inhibitor: inactive

Results for Nc1ccc2nc(-c3ccccn3)[nH]c2c1 ?
AMA1-RON2 inh: inconclusive; NS1 inh: inactive; RE007 growth inh: inactive; TbPYK inhibitor: inactive; LmPK inhibitor: 20µM

How did O=C(Nc1nc(-c2ccc(S(=O)(=O)N3CCCC3)cc2)cs1)C1COc2ccccc2O1 (stereo unspecified) do in these assays?
AMA1-RON2 inh: inactive; NS1 inh: 7.94µM; RE007 growth inh: inactive; TbPYK inhibitor: inactive; LmPK inhibitor: inactive

What do the screens show for `O=C1C2CCCN2C(c2ccccc2)N1c1ccc(F)cc1` (stereo unspecified)?
AMA1-RON2 inh: inactive; NS1 inh: inactive; RE007 growth inh: inactive; TbPYK inhibitor: inactive; LmPK inhibitor: inactive

Results for CCc1ccc(CNc2ccc3c(c2)ncn3C(C)(C)C)cc1 ?
AMA1-RON2 inh: inactive; NS1 inh: inactive; RE007 growth inh: inactive; TbPYK inhibitor: inactive; LmPK inhibitor: inactive

How did Cc1ccc2c(c1C)-c1c(ccc(C)c1C)C(=O)C2=O do in these assays?
AMA1-RON2 inh: inactive; RE007 growth inh: 45µM; TbPYK inhibitor: inactive

Results for CCN(CCCNC(=O)c1cc2cc3ccc(OC)cc3nc2s1)c1ccccc1 ?
TbPYK inhibitor: inactive

How did CN(C)c1ccc(CNC(=O)C2(C)Cc3c(-c4ccccc4)ccnc3O2)cc1 (stereo unspecified) do in these assays?
AMA1-RON2 inh: 28.2µM; RE007 growth inh: inactive; TbPYK inhibitor: inactive

What do the screens show for `O=C(NCC(=O)N(c1ccc(Cl)cc1)C(C(=O)NC1CCCC1)c1ccncc1)c1ccco1` (stereo unspecified)?
AMA1-RON2 inh: inactive; NS1 inh: inactive; RE007 growth inh: inactive; TbPYK inhibitor: inactive; LmPK inhibitor: inactive

Results for COc1ccc(/C=C2/C(=O)NC(=O)N(c3ccccc3)C2=O)cc1CN1C(=O)c2ccccc2C1=O ?
AMA1-RON2 inh: inactive; NS1 inh: inactive; RE007 growth inh: inactive; TbPYK inhibitor: inconclusive; LmPK inhibitor: inactive

How did Oc1c(/C=N/c2ccccn2)sc2ccccc12 do in these assays?
AMA1-RON2 inh: inactive; NS1 inh: inactive; RE007 growth inh: inactive; TbPYK inhibitor: inactive; LmPK inhibitor: 6.31µM

What do the screens show for `O=C1/C(=C/c2cccs2)Cc2ccccc21`?
AMA1-RON2 inh: inactive[11.6 µM]; NS1 inh: inactive; RE007 growth inh: inconclusive; TbPYK inhibitor: inactive; LmPK inhibitor: inconclusive

What do the screens show for `O=C(/C=C/c1ccc2c(c1)OCO2)Nc1cccnc1`?
AMA1-RON2 inh: inactive; RE007 growth inh: inactive; TbPYK inhibitor: inactive; LmPK inhibitor: 22.4µM

How did O=C1c2ccccc2-c2nnc(-c3ccc(F)cc3)cc21 do in these assays?
AMA1-RON2 inh: inactive; RE007 growth inh: inactive; TbPYK inhibitor: inconclusive; LmPK inhibitor: 5.01µM

Results for Cc1ccc(/C=C2/NC(=O)N(c3ccccc3)C2=O)o1 ?
AMA1-RON2 inh: inactive; NS1 inh: inactive; RE007 growth inh: 63µM; TbPYK inhibitor: inconclusive; LmPK inhibitor: inactive

How did NC1=C(O)C(=O)[C@H](c2c[nH]c3ccc(OCc4ccccc4)cc23)O1 do in these assays?
NS1 inh: inactive

What do the screens show for `Cc1c(-c2ccc(Cl)cc2)c(=O)oc2c(CN3CCN(C)CC3)c(O)ccc12`?
TbPYK inhibitor: inactive

Results for COc1cc(/C=N/N2CCN(Cc3ccc(C)cc3)CC2)cc(OC)c1O ?
AMA1-RON2 inh: inactive; NS1 inh: inactive; RE007 growth inh: inactive; TbPYK inhibitor: 14µM; LmPK inhibitor: inactive

How did COc1ccc(-c2cc(C(=O)N/N=C/c3ccc4c(c3)OCO4)c3ccccc3n2)c(OC)c1 do in these assays?
AMA1-RON2 inh: inactive; NS1 inh: inactive; RE007 growth inh: inactive; TbPYK inhibitor: inactive; LmPK inhibitor: inactive

How did COc1ccc2nc(-c3cccc(N)c3)[nH]c2c1 do in these assays?
AMA1-RON2 inh: inactive; NS1 inh: inactive; RE007 growth inh: inactive; TbPYK inhibitor: inactive; LmPK inhibitor: 22.4µM

What do the screens show for `O/N=C/c1ccccc1OCc1ccccc1Cl`?
AMA1-RON2 inh: inactive; NS1 inh: inactive; RE007 growth inh: 44.7µM; TbPYK inhibitor: inactive; LmPK inhibitor: inactive

Results for CCN1C(=O)C(CC(=O)Nc2ccc(OC)cc2)N(Cc2cccnc2)C1=S (stereo unspecified) ?
AMA1-RON2 inh: 12µM; NS1 inh: inactive; RE007 growth inh: inactive; TbPYK inhibitor: inactive; LmPK inhibitor: inactive

What do the screens show for `C[C@@]12CCC(=O)C=C1CC[C@H]1C2[C@@H](O)C[C@]2(C)[C@@H]1CC[C@@]2(O)C(=O)CO` (stereo partly specified)?
NS1 inh: inactive

What do the screens show for `O=C(N=Nc1c(O)[nH]c2ccccc12)c1cc(NS(=O)(=O)c2cccs2)cc(NS(=O)(=O)c2cccs2)c1`?
AMA1-RON2 inh: inactive; RE007 growth inh: inactive; TbPYK inhibitor: inactive; LmPK inhibitor: inactive

How did Cc1cc2nc(-c3ccc[nH]c3=O)[nH]c2cc1C do in these assays?
AMA1-RON2 inh: inactive; NS1 inh: inactive; RE007 growth inh: 7.1µM; TbPYK inhibitor: inconclusive; LmPK inhibitor: 11µM

Results for Cc1cc(C)n(CCN(C)Cc2nc(Cc3ccccc3F)no2)n1 ?
AMA1-RON2 inh: inactive; NS1 inh: inactive; RE007 growth inh: inactive; TbPYK inhibitor: inactive; LmPK inhibitor: 28.2µM

Results for O=c1ccc2cc3c4c(c2o1)CCCN4CCC3 ?
AMA1-RON2 inh: inactive; NS1 inh: inactive; RE007 growth inh: inactive; TbPYK inhibitor: inactive; LmPK inhibitor: inactive

How did C=CCn1c(CSc2nc3ccccc3s2)n[nH]c1=S do in these assays?
AMA1-RON2 inh: inactive; NS1 inh: inactive; RE007 growth inh: inactive; TbPYK inhibitor: 4.47µM; LmPK inhibitor: inconclusive

Screening results (PubChem)
